Values without a mark were called inactive. Entries that show only a call come without a potency. For some assays here: Potency and affinity values are given separately. Calls of active or inactive are those of the source. Unless noted, the rule behind the calls is not given here.
What was measured:
[1] = antimalarial activity against Dd2 strain (AID 2302;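 active = growth inhibition above 50% at the single 2 µM test dose, taken to imply half-maximal potency below 2 µM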); conditions: P. falciparum Dd2 in RBCs, LDH growth readout, 72 h; at 2 µM; hits give high values
[2] = human hepatoma cell viability loss – ATP luminescence, cytotoxicity control for P. falciparum antimalarial project, primary screen (AID 2303;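 active = inhibition above 50%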); conditions: HepG2 viability, 24-48 h, at 10 µM, hits give high values
[3] = target: L-lactate dehydrogenase (Plasmodium falciparum (isolate CDC / Honduras)) (UniProt Q27743); assay: PfLDH activity inhibition – cell lysate, 3D7 strain, counter-screen for P. falciparum growth inhibition project (AID 2304); conditions: P. falciparum 3D7 crude extract, LDH APAD/NBT absorbance; at 2 µM; hits give high values
[4] = inhibition of 3D7 malaria parasite growth – strain 3D7 (AID 2306); conditions: P. falciparum 3D7 erythrocytic growth, LDH absorbance, 72 h; at 2 µM; hits give high values
[5] = target: Calcium-dependent protein kinase 1 (Plasmodium falciparum (isolate 3D7)) (UniProt P62344); assay: PfCDPK1 kinase inhibitors, biochemical, TCAMS library (AID 1159585; cut-off not given, nearly all actives have IC50 up to about 0.98 µM;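 note: inhibitors leave more ATP so luminescence rises with inhibition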); conditions: recombinant PfCDPK1, Kinase-Glo ATP depletion luminescence
[6] = target: Plasmodium falciparum protein kinase 6 (PK6, PF3D7_1337100) (UniProt Q8IDW1); assay: PfPK6 kinase inhibitors, biochemical, TCAMS library (AID 1159586); conditions: recombinant PfPK6, Kinase-Glo ATP depletion luminescence
[7] = target: Protein kinase 7 (PK7), Plasmodium falciparum 3D7 (PF3D7_0213400) (UniProt Q7YTF7); assay: inhibition of Plasmodium PK7 catalytic activity – biochemical, TCAMS antimalarial set, Kinase-Glo luminescence (AID 1159587); conditions: recombinant PfPK7, Kinase-Glo ATP depletion luminescence
[8] = target: Calcium-dependent protein kinase 4 (Plasmodium falciparum (isolate 3D7)) (UniProt Q8IBS5); assay: PfCDPK4 kinase inhibitors, biochemical, TCAMS library (AID 1159588; cut-off not given, nearly all actives have IC50 up to about 0.91 µM); conditions: recombinant PfCDPK4, Kinase-Glo ATP depletion luminescence
Chain of Calcium-dependent protein kinase 4 (Plasmodium falciparum (isolate 3D7)) (Q8IBS5 whole entry, looked up): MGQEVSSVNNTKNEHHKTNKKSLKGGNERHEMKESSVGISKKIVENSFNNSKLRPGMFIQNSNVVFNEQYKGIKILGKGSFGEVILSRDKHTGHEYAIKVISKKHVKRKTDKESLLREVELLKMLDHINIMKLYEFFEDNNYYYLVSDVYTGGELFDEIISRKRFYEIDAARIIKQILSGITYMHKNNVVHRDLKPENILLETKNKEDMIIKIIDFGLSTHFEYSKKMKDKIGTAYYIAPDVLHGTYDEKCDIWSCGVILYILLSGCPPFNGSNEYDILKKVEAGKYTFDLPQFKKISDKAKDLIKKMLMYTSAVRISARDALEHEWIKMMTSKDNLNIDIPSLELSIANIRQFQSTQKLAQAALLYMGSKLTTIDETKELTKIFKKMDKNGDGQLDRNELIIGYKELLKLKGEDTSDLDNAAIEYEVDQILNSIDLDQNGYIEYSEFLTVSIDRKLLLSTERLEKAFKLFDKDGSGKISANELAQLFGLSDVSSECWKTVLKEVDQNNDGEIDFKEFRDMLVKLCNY

Chain of Protein kinase 7 (PK7), Plasmodium falciparum 3D7 (PF3D7_0213400) (Q7YTF7 1-343): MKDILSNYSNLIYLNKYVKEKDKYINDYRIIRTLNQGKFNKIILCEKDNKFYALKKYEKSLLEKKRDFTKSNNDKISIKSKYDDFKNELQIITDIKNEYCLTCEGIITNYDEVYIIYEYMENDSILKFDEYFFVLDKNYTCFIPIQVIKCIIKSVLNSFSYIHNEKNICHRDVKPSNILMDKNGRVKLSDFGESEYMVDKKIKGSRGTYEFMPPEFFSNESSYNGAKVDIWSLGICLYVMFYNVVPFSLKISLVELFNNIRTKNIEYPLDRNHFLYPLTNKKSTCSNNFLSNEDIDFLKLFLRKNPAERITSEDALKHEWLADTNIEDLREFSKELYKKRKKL
Chain of Calcium-dependent protein kinase 1 (Plasmodium falciparum (isolate 3D7)) (P62344 whole entry, looked up): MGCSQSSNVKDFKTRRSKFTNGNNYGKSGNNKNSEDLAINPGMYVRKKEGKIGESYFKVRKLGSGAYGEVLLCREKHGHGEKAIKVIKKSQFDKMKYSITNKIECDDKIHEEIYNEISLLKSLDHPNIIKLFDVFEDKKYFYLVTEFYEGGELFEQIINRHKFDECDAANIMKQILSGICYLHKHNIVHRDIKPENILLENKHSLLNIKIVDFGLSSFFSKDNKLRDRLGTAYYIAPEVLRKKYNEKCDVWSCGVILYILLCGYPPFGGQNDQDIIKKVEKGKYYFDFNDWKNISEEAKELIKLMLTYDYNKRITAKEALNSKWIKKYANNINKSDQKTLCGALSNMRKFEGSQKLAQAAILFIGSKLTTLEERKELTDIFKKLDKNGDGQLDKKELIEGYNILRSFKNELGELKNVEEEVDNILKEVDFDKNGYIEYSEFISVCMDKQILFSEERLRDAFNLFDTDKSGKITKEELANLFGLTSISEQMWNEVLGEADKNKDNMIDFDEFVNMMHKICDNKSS
Chain of L-lactate dehydrogenase (Plasmodium falciparum (isolate CDC / Honduras)) (Q27743 whole entry, looked up): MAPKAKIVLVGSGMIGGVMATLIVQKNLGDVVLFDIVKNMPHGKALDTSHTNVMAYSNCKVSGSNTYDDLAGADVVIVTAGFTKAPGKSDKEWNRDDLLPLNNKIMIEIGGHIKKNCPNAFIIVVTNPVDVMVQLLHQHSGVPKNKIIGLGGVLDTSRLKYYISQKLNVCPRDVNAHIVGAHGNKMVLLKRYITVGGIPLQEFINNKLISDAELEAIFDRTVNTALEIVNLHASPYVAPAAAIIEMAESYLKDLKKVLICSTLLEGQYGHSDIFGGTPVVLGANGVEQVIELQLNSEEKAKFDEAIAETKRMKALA
Chain of Plasmodium falciparum protein kinase 6 (PK6, PF3D7_1337100) (Q8IDW1 1-305): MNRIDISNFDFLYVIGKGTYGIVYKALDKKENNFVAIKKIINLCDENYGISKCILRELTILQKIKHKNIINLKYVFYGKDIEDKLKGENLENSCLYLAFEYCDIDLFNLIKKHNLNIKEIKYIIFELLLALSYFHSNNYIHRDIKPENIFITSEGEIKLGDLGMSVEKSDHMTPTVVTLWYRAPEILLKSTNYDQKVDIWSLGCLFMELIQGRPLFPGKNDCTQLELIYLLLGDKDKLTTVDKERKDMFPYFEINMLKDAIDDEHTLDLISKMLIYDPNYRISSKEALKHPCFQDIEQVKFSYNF

| Compound | growth inhibition [1] | inhibition [2] | inhibition [3] | growth inhibition [4] | outcome [5] | outcome [6] | outcome [7] | outcome [8] |
| --- | --- | --- | --- | --- | --- | --- | --- | --- |
| CC1(C)N=C(N)N=C(N)N1OCc1cccc2c1ccc1ccccc12 | 97% (active) | 63% (active) | 4% | 95% (active) | inactive | inactive | inactive | inactive |
| CCC[C@@H]([C@@H](CC1CCCCC1)C(=O)NC(C(=O)Nc1nccs1)C(CC)c1ccccc1)N(O)C=O (stereo not given in full) | 19% | 50% (active) | -4% | 89% (active) | inactive | inactive | inactive | inactive |
| Cc1noc(-c2cccs2)c1C(=O)NCCc1cccc(Cl)c1 | 95% (active) | -17% | 0% | 97% (active) | inactive | inactive | inactive | inactive |
| Cc1cccc(OC2CCN(c3ncc(C(=O)NCCCN4CCCC4=O)cc3Cl)CC2)c1 | 95% (active) | 7% | -2% | 96% (active) | inactive | inactive | inactive | inactive |
| CNCCCNc1ccnc2cc(Cl)ccc12 | 25% | 11% | -1% | 101% (active) | inactive | inactive | inactive | inactive |
| CC(C#N)Cc1ccc(-c2cnc(N)c3cc(-c4ccnc(N)n4)ccc23)cc1 (stereo not given) | 62% (active) | 56% (active) | 0% | 96% (active) | inactive | inactive | inactive | inactive |
| CCOC(=O)c1ccc(NC(=O)c2ccccc2C(=O)O)cc1 | 0% | 2% | -3% | 92% (active) | inactive | inactive | inactive | inactive |
| O=C(Nc1cccc(-c2ccc(NCCCN3CCCC3)nc2)c1)c1ccccc1 | 21% | 22% | 4% | 100% (active) | inactive | inactive | inactive | inactive |
| CC(C)C[C@H]1C(=O)N[C@H](C2Cc3ccccc3C2)C(=O)N1[C@@H](C(=O)Nc1ccccc1OCc1ccccc1)c1ccc(F)cc1F | 67% (active) | 12% | 5% | 90% (active) | inactive | inactive | inactive | inactive |
| O=C(Nc1cccc(F)c1)N(Cc1ccc(-c2cccc(CN3CCNCC3)c2)cc1)C1CCN(Cc2ccccc2)CC1 | 54% (active) | 13% | -1% | 97% (active) | inactive | inactive | inactive | inactive |
| Cc1ccc(C(=O)Nc2ccc(C)c(OC3CCN(Cc4ccco4)C3)c2)cc1 (stereo not given) | 49% | 10% | 3% | 90% (active) | inactive | inactive | inactive | inactive |
| Cc1ccc2c(Cl)c(C(=O)N3CCCc4ccccc43)sc2c1 | 15% | 4% | 0% | 99% (active) | inactive | inactive | inactive | inactive |
| CCNC(=O)N1CCN(c2nc(-c3ccccc3)nc(COC)c2Cc2ccc(C)cc2)CC1 | 94% (active) | 27% | 0% | 95% (active) | inactive | inactive | inactive | inactive |
| Cc1cccc2[nH]c(-c3cccc(-c4ccc(NC(=O)c5cccnc5)cc4)c3)nc12 | 45% | 64% (active) | -1% | 100% (active) | inactive | inactive | inactive | inactive |
| COc1ccc2ncc(F)c(CCN3C[C@H](CNCc4cc(C#N)c5c(c4)OCCO5)[C@H](O)C3)c2n1 | 64% (active) | 7% | -5% | 100% (active) | inactive | inactive | inactive | inactive |
| COc1cc(SC)ccc1C(=O)N1CC(C)CC(C)C1 (stereo not given) | 66% (active) | 5% | -8% | 98% (active) | inactive | inactive | inactive | inactive |
| CS(=O)(=O)c1ccc(CNCc2cccc(-c3cccc(-c4nc5ccccc5[nH]4)c3)c2)cc1 | 47% | 3% | -7% | 101% (active) | inactive | inactive | inactive | inactive |
| O=C(NC1CC1)c1cnc(N2CCN(Cc3c(F)cccc3Cl)CC2)c(Cl)c1 | 93% (active) | 0% | -2% | 93% (active) | inactive | inactive | inactive | inactive |
| CC1CCCN(S(=O)(=O)c2ccc(NC(=O)c3cc(-c4ccccc4O)n[nH]3)cc2)C1 (stereo not given) | 49% | 12% | 3% | 93% (active) | inactive | inactive | inactive | inactive |
| COc1cc(C(=O)NCc2nn(CCN3CCC(N4CCCC4)CC3)cc2-c2ccc(Cl)c(Cl)c2)cc(OC)c1OC | -8% | 16% | -1% | 97% (active) | inactive | inactive | inactive | inactive |

| Compound | growth inhibition [1] | inhibition [2] | inhibition [3] | growth inhibition [4] | outcome [5] | outcome [6] | outcome [7] | outcome [8] |
| --- | --- | --- | --- | --- | --- | --- | --- | --- |
| CSc1nc2nc(C)c(Cc3cccc(F)c3)c(C)n2n1 | 45% | 3% | 0% | 87% (active) | inactive | inactive | inactive | inactive |
| O=C(Nc1cncc(NC(=O)c2ccc(Cl)c(Cl)c2)c1)c1ccc(Cl)c(Cl)c1 | 70% (active) | 12% | 0% | 101% (active) | inactive | inactive | inactive | inactive |
| Cc1cc(N2C(N)=NC(N)=NC2(C)C)ccc1Cl | -2% | 66% (active) | -5% | 95% (active) | inactive | inactive | inactive | inactive |
| Cc1ccc(C(C)C)cc1CON1C(N)=NC(N)=NC1(C)C | 92% (active) | 66% (active) | -3% | 94% (active) | inactive | inactive | inactive | inactive |
| COc1ccc(NC(=O)[C@H](Cc2ccccc2)Nc2cc(C)nc(NCC3CCCCC3)n2)cc1 | 83% (active) | 9% | 1% | 100% (active) | inactive | inactive | inactive | inactive |
| COc1cc(OC)cc(C(=O)Nc2nc(-c3ccccn3)cs2)c1 | 72% (active) | 47% | 1% | 97% (active) | inactive | inactive | inactive | inactive |
| NCc1cccc(-c2ccc3ccnc(N)c3c2)c1 | 96% (active) | 7% | 0% | 101% (active) | inactive | inactive | inactive | inactive |
| CCOc1cc(C=NNc2nc3ccccc3[nH]2)ccc1OCc1ccc([N+](=O)[O-])cc1 | 1% | 2% | -6% | 100% (active) | inactive | inactive | inactive | inactive |
| CC(C)(C)c1ccc(CN(C[C@@H](O)CNS(=O)(=O)c2cc(Cl)cc(Cl)c2)C(C)(C)C)cc1 | 94% (active) | 74% (active) | -8% | 98% (active) | inactive | inactive | inactive | inactive |
| Cc1cc(C=C(P(=O)(OC(C)C)OC(C)C)P(=O)(OC(C)C)OC(C)C)c2ccccc2c1O | 54% (active) | 15% | -6% | 85% (active) | inactive | inactive | inactive | inactive |
| CC1(C)Cc2c([nH]c3ccccc23)C(CCCCCCCCC2=NC(C)(C)Cc3c2[nH]c2ccccc32)=N1 | 88% (active) | 100% (active) | -1% | 99% (active) | inactive | inactive | inactive | inactive |
| Cc1ccc(C)c2sc(N(CCCn3ccnc3)C(=O)c3ccco3)nc12 | 63% (active) | 28% | 0% | 96% (active) | inactive | inactive | inactive | inactive |
| O=C(Cc1ccccc1)NC1(c2ccccc2)CCN(CCc2c[nH]c3ccc(F)cc23)CC1 | 62% (active) | 29% | 2% | 87% (active) | inactive | inactive | inactive | inactive |
| CS(=O)(=O)CCNCc1ccc(-c2cc3c(Nc4ccc(OCc5cccc(F)c5)c(Cl)c4)ncnc3s2)[nH]1 | 95% (active) | 5% | 2% | 99% (active) | inactive | inactive | inactive | inactive |
| CCOC(=O)c1[nH]c(-c2cc(Cl)nc(Cl)c2)nc1NC(=S)NCc1ccc(NS(C)(=O)=O)cc1 | 98% (active) | -1% | -1% | 100% (active) | inactive | inactive | inactive | inactive |
| O=C(Nc1ccc(Cl)cc1F)N[C@H]1CCN(CCCCCNC(=O)[C@@H]2C[C@H]2c2ccc(Cl)c(Cl)c2)C1 | -3% | 29% | 3% | 87% (active) | inactive | inactive | inactive | inactive |
| O=C(Nc1ccc(OC2CCN(Cc3ccsc3)CC2)c(Cl)c1)c1cccs1 | 93% (active) | 16% | 1% | 94% (active) | inactive | inactive | inactive | inactive |
| COc1ccc(C(=O)NC2CCN(c3ccnc4cc(Cl)ccc34)C2)cc1 (stereo not given) | 100% (active) | 31% | 2% | 100% (active) | inactive | inactive | inactive | inactive |
| CCN(CC)C(=O)C1CCCN(C(=O)Nc2cc(C(F)(F)F)cc(C(F)(F)F)c2)C1 (stereo not given) | 98% (active) | 0% | -2% | 86% (active) | inactive | inactive | inactive | inactive |
| Cc1cccc(Cl)c1Nc1nnc(-c2cccc(C(=O)NC[C@@H]3CC[C@H]4C[C@@H]3C4(C)C)c2)o1 | 69% (active) | 2% | -3% | 85% (active) | inactive | inactive | inactive | inactive |

From PubChem BioAssay
